SMILES strings stand for the structures. In all, about 330,000 compounds went through this assay and about 4,400 (1.3%) were called active. The sample holds actives, similar compounds and a random draw of the others, so the mix is not that of the screen. Unmarked numbers belong to inactive results.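 The calls were made as follows: active = growth inhibition of the mutant yeast at or above 50%; inactive = the rest.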

The test in a line: growth inhibitors of tim23-1 mutant yeast, primary screen, luminescence, uHTS (AID 463212).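 Also: temperature-sensitive mutant grown at 25 °C; plate controls were DMSO-treated mutant yeast for no effect and medium wells lacking yeast for full effect.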 The conditions noted are these: S. cerevisiae tim23-1 growth, BacTiter-Glo luminescence, 24 h; at 20 µM; stronger effect = higher value.
Take `COc1cccc(N2C(=O)NC(=O)/C(=C\c3ccc([N+](=O)[O-])s3)C2=O)c1`: the inhibition (usually the drop in the measured response relative to a control, in per cent) was 50.5% (active). The value for `COP(=O)(OC)C(NC(=O)c1ccc(C)cc1)C(Cl)(Cl)Cl` (stereo not given) was -17.8%; that for `O=c1c2ccccc2nc(-c2ccccc2)n1-c1ccccn1` was 14.3%. For the compound `COc1ccc(N2C(=O)/C(=C/c3ccco3)C(=O)NC2=S)cc1`, the inhibition was 11.6%. For the compound `Cc1cc2ccccn2c1C(C[N+](=O)[O-])c1c(F)cccc1Cl` (stereo not given), the inhibition was 69.2% (active). As for `O=c1c2ccccc2nc(-c2ccc(Cl)cc2Cl)n1-c1ccncc1`, the figure is 35.9%. As for `COC(=O)C1=C(c2cc3ccccc3s2)C[C@@H]2CC[C@H]1N2C(=O)NCc1cccc2ccccc12`, the figure is 34.5%; as for `O=c1c2ccccc2nc(-c2ccco2)n1-c1ccc(Br)cn1`, 29%. For the compound `COc1cccc(CN2CCCC(C(=O)c3ccccc3SC)C2)c1O` (stereo not given), the inhibition was 8.13%. As for `COC(=O)C1=C(c2ccc(F)cc2OCc2ccccc2)C[C@@H]2CC[C@H]1N2C(=O)NCc1ccc(C(C)(C)C)cc1`, the inhibition is 19.7%. On to `O=C1NC(=O)N(c2ccccc2)C(=O)/C1=C/c1ccc([N+](=O)[O-])s1`, for which the inhibition is 41.2%. In the case of `Cc1ccc(-c2nc3ccccc3c(=O)n2-c2ccc(Br)cn2)cc1`, the inhibition was 52.7% (active). As for `CCC(C)n1c(O)c(/C=N/Nc2nc3c(c(=O)n(C)c(=O)n3C)n2C)c(=O)[nH]c1=S` (stereo not given), the figure is 1.46%; as for `CC(=O)N1CN2CN(C(C)=O)CC(C(=O)c3ccc(Br)cc3)(C2)C1`, 0.81%; as for `COC(=O)C1=C(c2ccc(Cl)c(C(F)(F)F)c2)C[C@@H]2CC[C@H]1N2C(=O)NC(C)C`, 21.8%.

Source of the values: PubChem BioAssay AID463212 (Sanford-Burnham Center for Chemical Genomics, 2010).
